Measurements: PubChem BioAssay AID430 (Sanford-Burnham Center for Chemical Genomics, 2006)
Out of some 63,000 compounds screened, about 1,100 (1.7%) were called active. This excerpt belongs to a sample that is enriched for actives. Results with a measured potency or affinity are listed apart. Unmarked numbers belong to inactive results. Rule as the data show it: active = cytotoxicity above about 50%; inactive = the rest.

Experiment: cytotoxicity in HPDE-C7 cells, cell-based, fluorescence, HTS (AID 430);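 also: cells exposed to compound for 48 hours before viability readout; 0% = vehicle and 100% = reference cytotoxic drug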
Settings: HPDE-C7 pancreatic duct cells viability, at 10 µM, active compounds read high

| Compound | cytotoxicity |
| --- | --- |
| O=C(Nc1ccncc1)C1CCCN(S(=O)(=O)c2cccc3cccnc23)C1 (stereo not given) | 53.3% (active) |
| CCNC(=O)NC(=O)C(C)Oc1ccc(C(=O)OC)cc1 (stereo not given) | 2.8% |
| CCCN1CC23C=CC(O2)C(C(=O)O)C3C1=O (stereo not given) | -2.8% |
| O=C(O)c1ccc(NS(=O)(=O)c2ccc3c(c2)OCCO3)cc1 | 0.3% |
| CCOc1ccccc1Nc1nnc(SCc2ccc(C(=O)OC)o2)s1 | 58% (active) |
| Cn1c(O)c(C=NC(CC(N)=O)C(=O)O)c(=O)n(C)c1=O (stereo not given) | -3.1% |
| Cc1ccc(CCNC(=O)NC(C)(C)C)cc1 | -6.5% |
| Cc1ccc2occ(CN3CCN(c4ccccc4)CC3)c(=O)c2c1 | -17% |
| CCCc1cc(C(=O)Nc2sc3c(c2C#N)CCC3)no1 | 5.7% |
| CC1=C(C(=O)OCc2ccccc2)C(c2ccco2)C2=C(CC(C)(C)CC2=O)N1 (stereo not given) | 22.7% |
| O=c1[nH]c2cc3c(cc2cc1CN(CCCO)Cc1nnnn1Cc1ccc(F)cc1)OCO3 | -1.2% |
| Cc1nnc(SCCn2c(N3CCN(C)CC3)nc3c2c(=O)n(C)c(=O)n3C)s1 | -5.2% |
| CCCCCCNC(=O)c1c(O)c2ccccc2[nH]c1=O | 4.2% |
| O=C(NC1=NCCS1)Nc1ccccc1 | 1.2% |
| O=C(NCCCn1ccnc1)c1cn(-c2ccccc2)nc1-c1ccccc1 | -1.6% |
| COC(=O)c1ccc(NS(=O)(=O)c2ccc(OC)cc2)cc1 | 2% |
| COc1cccc(CNC(=O)C2CCN(S(=O)(=O)N3CCCC3)CC2)c1 | -7.2% |
| CC(C)CCOCC1CC2(CC(C)(c3csc(N)n3)OC2=O)C(=O)O1 (stereo not given) | -2.2% |
| COc1ccc2nc(Nc3nc(C)c(CCC(C)C)c(=O)[nH]3)nc(C)c2c1 | 6.2% |
| Cc1cc(NC(=O)CCN2C(=O)c3ccccc3C2=O)no1 | -2.5% |
| CC(=O)NC1CC2CCCC(C1)N2S(=O)(=O)c1ccccc1 (stereo not given) | -17.7% |
| CCn1c2ccccc2c2cc(/C=N/n3cnnc3)ccc21 | 10.8% |
| O=C(CCN1c2ccccc2Sc2ccccc21)OCc1nnc(-c2ccccc2)o1 | 5.5% |
| Cc1ccccc1NC(=O)CSc1nc2c(c(-c3ccco3)c1C#N)CCCC2 | -20.7% |
| O=C(c1cc(-c2ccco2)on1)N1CCN(c2ccccc2)CC1 | 13.6% |

| Compound | cytotoxicity |
| --- | --- |
| O=C1c2ccccc2-c2onc3ccc(NCCCn4ccnc4)c1c23 | 20.3% |
| CCOC(=O)c1ccc(NC(=O)CCc2nc(-c3ccccc3)no2)cc1 | -1.1% |
| COc1ccc(-c2nnc(SCc3ncc(-c4ccccc4)o3)o2)cc1 | -2.9% |
| Cc1nc2ccccc2n1-c1ccccc1 | -4% |
| C=CCn1c(N)c(C(=O)Nc2ccccc2)c2nc3ccccc3nc21 | 66.5% (active) |
| CC(=O)Nc1cccc(NC(=O)CSc2ncc(-c3ccc(Cl)cc3)n2Cc2ccco2)c1 | 64% (active) |
| Fc1cccc(CSc2ncnc3c2oc2ccccc23)c1 | 12.4% |
| Cc1ccccc1OCc1nc(-c2ccc(-n3cccc3)cc2)no1 | 62.3% (active) |
| CCOC(=O)c1[nH]nc(C(=O)c2ccc(Br)cc2)c1O | -10.7% |
| COC(=O)CC(=O)CSc1nc2c(cc1C#N)CCC2 | 76.1% (active) |
| COc1cc2c(cc1OC)C(c1cc(OC)c(OC)c(OC)c1)NCC2 (stereo not given) | 4.6% |
| Cc1cc(C)nc(NC(=O)NS(=O)(=O)N2CCCCCC2)n1 | -13.1% |
| Cn1c(N)c(C(=O)CSc2nc3ccccc3n2-c2ccccc2)c(=O)n(C)c1=O | 106% (active) |
| Clc1ccc(C2=Nn3c(nnc3-c3n[nH]c4c3CCC4)SC2)cc1Cl | 76.8% (active) |
| Cc1cc(C(=O)N2CCN(c3ncccn3)CC2)c(C)o1 | 2.2% |
| COc1ccc(CN(C(=O)CSc2nnc(-c3ccc(F)cc3)o2)c2ccc(F)cc2)cc1 | 3% |
| CC(=O)Nc1ccc(S(=O)(=O)N2CCCc3ccccc32)cc1 | 37.8% |
| CSc1nc(N)nc(SCC(=O)OC(C)C)c1C#N | -1.7% |
| N#CC1=C(N)Oc2nc(-c3ccccc3)[nH]c2C1c1cccnc1 (stereo not given) | 3.4% |
| CCOC(=O)c1c(C)[nH]c(C(=O)OCC(=O)N2CCc3ccccc32)c1C | -15.4% |
| CCOc1ccc(C(=O)COC(=O)CC)cc1 | -1.4% |
| CC(C)CCn1nnnc1C(c1ccccc1F)N1CCC(C(N)=O)CC1 (stereo not given) | -13.3% |
| O=c1cc(-c2ccccc2)[nH]c2nc3ccccc3n12 | 34.3% |
| CC1(N2CCOCC2)CC2(O)C(=[N+]1[O-])CCc1nonc12 (stereo not given) | 12.8% |
| CCOC(=O)c1c(C)[nH]c(C(=O)Cn2c(=O)c3c(ncn3CC)n(Cc3ccccc3)c2=O)c1C | 4.9% |

| Compound | cytotoxicity |
| --- | --- |
| Cc1ccc(C(=O)NCCn2cc(SCC(=O)Nc3nnc(C)s3)c3ccccc32)cc1 | -2% |
| O=C(Nc1ccc(-c2noc(CCc3ccccc3)n2)cc1)c1cccnc1 | 58.7% (active) |
| CC1=C(C(N)=O)C(c2cccnc2)n2nc(-c3cccc(C)c3)nc2N1 (stereo not given) | -15.3% |
| COC(=O)c1ccc2c(=O)n(Cc3ccc4c(c3)OCO4)c(SCC(=O)N3CCCC3)nc2c1 | 52.3% (active) |
| Fc1cccc2sc(Nc3nnc(-c4ccco4)o3)nc12 | 53.7% (active) |
| CCN(C(=O)CSc1nc2nc(C)cc(C)n2n1)c1ccccc1 | -4% |
| O=C(NCCC1=CCCCC1)C1CC(=O)N(C2CCCCC2)C1 (stereo not given) | 1.5% |
| Cc1cccc(N2CCN(C(=O)c3ccc(N4CCCC4=O)cc3)CC2C)c1 (stereo not given) | -1.7% |
| CCOC(=O)c1sc(NC(=O)CSc2nnc(-c3ccco3)n2CC)c(C(=O)OCC)c1C | 31.5% |
| Cc1cc(C(=O)OCC(=O)N2CCN(c3ccccc3)CC2)c2ccccc2n1 | -8.3% |
| Cc1ccc(S(=O)(=O)NC2OC(=O)C(Cl)=C2Cl)cc1 (stereo not given) | 11.4% |
| N#CCCS(=O)(=O)c1nnnn1-c1ccccc1 | 64.6% (active) |
| Cc1[nH]c2ccc(-c3nnc(SCC(=O)c4ccccc4F)o3)cc2c1C | 66.4% (active) |
| COC(=O)c1ccc(C(=O)OC)c(NC(=O)c2cnc3n(c2=O)CCS3)c1 | -7.2% |
| Cc1cc(Nc2ccc3ccccc3c2)n2ncnc2n1 | -0.5% |
| CCOC(=O)CC(=O)CSc1nc2c(c(C)c1C#N)CCC2 | 52.6% (active) |
| CCN1CCN(c2ncc(C(=O)N3CCCc4ccccc43)c3ccccc23)CC1 | -18.1% |
| COc1ccc(-c2nc(N)ncc2-c2csc(C)n2)c(O)c1 | -25% |
| CC(C)c1ccc(O)c(N)c1 | 6.8% |
| COc1cc(CO)cc(Br)c1OCC(=O)O | -22.6% |
| O=C(O)C1C2C=CC3(CN(Cc4ccccn4)C(=O)C13)O2 (stereo not given) | 63.6% (active) |
| COc1ccccc1-c1cc(C(=O)NC(C)C)no1 | -2.5% |
| c1coc(CNc2nc3sc4c(c3c3ncnn23)CCCC4)c1 | -5.5% |
| O=C(CN1CCCC(O)C1)N1c2ccccc2Sc2ccc(C(F)(F)F)cc21 (stereo not given) | 24% |
| COc1cc(Br)cc(/C=N/c2ncn[nH]2)c1O | 88.6% (active) |

| Compound | cytotoxicity |
| --- | --- |
| COCCCN1C(=O)c2[nH]nc(-c3cc(C)cc(C)c3O)c2C1c1ccc(O)c(OC)c1 (stereo not given) | -2.5% |
| CCn1c(C(=O)NCc2cccnc2)cc2sc(Cl)cc21 | 1.8% |
| Cc1cc(=O)oc2c(N)c(O)ccc12 | 3.2% |
| O=C(NC1CCCCC1)NC1(C(=O)NCCCN2CCOCC2)CCCCC1 | -1.8% |
| NC(=O)COC(=O)c1ccc(S(=O)(=O)N2CCCCCC2)cc1 | 10.2% |
| Cn1c(=O)c(C(=O)NC2CCCCCCC2)c(O)c2ccccc21 | 9.6% |
| CN1CCCN(CC(O)COCc2cccs2)CC1 (stereo not given) | 0.9% |
| Cc1cc(C)n(C(=O)CNC(=O)COc2ccccc2)n1 | -2.7% |
| CCOC(=O)C(C)Oc1cccc2c(=O)n(CC(=O)Nc3ccc4c(c3)OCCO4)ccc12 (stereo not given) | 9.2% |
| COc1ccc2c(c1)c(C(O)CN1CCN(Cc3ccc4c(c3)OCO4)CC1)c(C)n2C (stereo not given) | 21.3% |
| O=C(CCNS(=O)(=O)c1cccs1)NCc1ccco1 | -2.8% |
| CCCCOCCCNC(=O)c1c(-c2ccccc2)noc1C | 6.3% |
| c1ccc(Nc2c3c(nc4ncnn24)CCC3)cc1 | -24.1% |
| Cn1c(=O)c(=O)n(C)c2cc(S(=O)(=O)N3CCCCC3)ccc21 | 2% |
| CCOC(=O)c1[nH]c(C)c(C(=O)Nc2cccc(Cl)c2C)c1C | 43.9% |
| Cc1nn(CCCNC(=O)C2CCCO2)cc1Br (stereo not given) | -8.3% |
| CCOC(=O)N1CCN(CC(O)COc2ccccc2C(C)C)CC1 (stereo not given) | -6% |
| CCNc1nc(NC(C)C)nc(N(C#N)Cc2ccccc2)n1 | 6.3% |
| O=C(O)c1cc(C(=O)O)c(-c2ccccc2)c(C(=O)O)c1 | -22.6% |
| O=C(CSc1nnc(-c2ccccc2)o1)n1c2c(c3ccccc31)CCCC2 | 53.3% (active) |
| CCc1ccc2c(c1)C(C)=CC(C)(C)N2 | 3.5% |
| Cc1nn(-c2ccccc2)c2c1C(c1ccco1)C(C#N)=C(N)O2 (stereo not given) | 11.5% |
| CC(=O)Nc1ccc(S(=O)(=O)NCc2cn3c(C)csc3n2)cc1 | 10.5% |
| c1ccc2[nH]c(CN3CCN(c4ncnc5c4oc4ccccc45)CC3)nc2c1 | -2.8% |
| CC(=O)c1ccc(Oc2cc(C)nc(-n3nc(C)cc3C)n2)cc1 | 60.3% (active) |
